From PubChem BioAssay
miR122 inh: miR-122 sensor activation. Huh7 psiCHECK-miR122 Renilla luciferase sensor, 48 h. activation, % at 12.5 µM. 0.14% of 340,000 active;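 active = mean activation of 30% or more, with every replicate also reaching 30%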;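 also: higher luciferase signal means stronger suppression of miR-122 activity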
Numbers stand for hits. The entries come from a sample that favours hits as a whole.

Screening COc1cc(C(=O)Nc2ccc(S(=O)(=O)N3CCCCC3C)cc2)cc(OC)c1OC (configuration not stated) returned miR122 inh 46.
For C[C@@H]1CN([C@H](C)CO)C(=O)c2cc(-c3cccnc3)cnc2O[C@@H]1CN(C)S(C)(=O)=O the results were miR122 inh inactive.
Screening COc1ccc(CN(C)C[C@H]2Oc3c(NC(=O)NC4CCCCC4)cccc3C(=O)N([C@H](C)CO)C[C@@H]2C)cc1 returned miR122 inh inactive.
Screening C/C=C/c1ccc2c(c1)O[C@H](CN(C)C(=O)Nc1ccc(OC)cc1)[C@H](C)CN([C@@H](C)CO)S2(=O)=O returned miR122 inh inactive.
Screening C[C@H]1CN([C@@H](C)CO)S(=O)(=O)c2ccc(C#CC(C)(C)O)cc2O[C@H]1CN(C)C(=O)C1CCC1 returned miR122 inh inactive.
`C[C@@H]1CN([C@@H](C)CO)C(=O)c2cc(NC(=O)NC3CCCCC3)ccc2O[C@@H]1CN(C)C(=O)Nc1ccc2c(c1)OCO2` gave miR122 inh 32.
`C[C@@H]1CN([C@@H](C)CO)S(=O)(=O)c2ccc(/C=C/c3ccccc3)cc2O[C@@H]1CN(C)Cc1cccnc1` gave miR122 inh inactive.
For C[C@@H]1CN([C@H](C)CO)C(=O)c2cc(-c3cccc(F)c3)cnc2O[C@H]1CN(C)CC1CCCC1 the results were miR122 inh inactive.
Screening Cc1cc(C)cc(OCC(O)CN2CCC(CN3C(=O)c4cccc5cccc(c45)C3=O)CC2)c1 (configuration not stated) returned miR122 inh 67.
Screening COc1cccc(-c2cnc3c(c2)C(=O)N([C@H](C)CO)C[C@H](C)[C@H](CN(C)Cc2cccnc2)O3)c1 returned miR122 inh inactive.
Screening COCC#Cc1ccc2c(c1)O[C@H](CN(C)C(C)=O)[C@@H](C)CN([C@@H](C)CO)S2(=O)=O returned miR122 inh inactive.
For C[C@H](CO)N1C[C@H](C)[C@H](CN(C)S(=O)(=O)c2cccc(F)c2)Oc2ncc(-c3ccc(F)cc3)cc2C1=O the results were miR122 inh inactive.
Cc1ccc(-c2cnc3c(c2)C(=O)N([C@@H](C)CO)C[C@@H](C)[C@@H](CN(C)C(=O)c2ccncc2)O3)cc1 was read as miR122 inh inactive.
`C/C=C/c1ccc2c(c1)O[C@@H](CN(C)C(=O)CC1CC1)[C@H](C)CN([C@H](C)CO)S2(=O)=O` gave miR122 inh inactive.
`CCC(=O)N(C)C[C@H]1Oc2ncc(C#C[C@@H](C)O)cc2C(=O)N([C@@H](C)CO)C[C@@H]1C` gave miR122 inh inactive.
Screening CC(C)NC(=O)N(C)C[C@@H]1Oc2cc(C3=CCCCC3)ccc2S(=O)(=O)N([C@H](C)CO)C[C@H]1C returned miR122 inh inactive.
Screening CO[C@@H]1CN(C)C(=O)c2cc(NC(=O)NC(C)C)ccc2OC[C@@H](C)N(C(=O)NC(C)C)C[C@@H]1C returned miR122 inh inactive.
For CSc1cccc(NS(=O)(=O)c2cc(Br)cnc2N)c1 the results were miR122 inh inactive.
Screening C[C@@H]1CN([C@@H](C)CO)C(=O)c2cc(-c3cccnc3)cnc2O[C@@H]1CN(C)Cc1ccc(Oc2ccccc2)cc1 returned miR122 inh inactive.
`C[C@@H]1CN([C@H](C)CO)C(=O)c2cc(-c3cncnc3)cnc2O[C@@H]1CN(C)Cc1ccc(F)cc1` gave miR122 inh inactive.
Screening COc1cccc(NC(=O)N(C)C[C@@H]2Oc3ncc(C#Cc4ccncc4)cc3C(=O)N([C@@H](C)CO)C[C@H]2C)c1 returned miR122 inh 33.2.
For C[C@H]1CN([C@@H](C)CO)S(=O)(=O)c2ccc(C#Cc3ccccc3)cc2O[C@@H]1CN(C)C(=O)Nc1ccc2c(c1)OCO2 the results were miR122 inh inactive.
`CO[C@H]1CN(C)C(=O)c2cc(NC(=O)Nc3ccccc3)ccc2OC[C@@H](C)NC[C@H]1C` gave miR122 inh inactive.
`C[C@H]1CN([C@@H](C)CO)C(=O)c2cc(C#CC3(O)CCCC3)cnc2O[C@@H]1CN(C)Cc1ccncc1` gave miR122 inh inactive.
Screening Cc1c(Cl)sn(-c2ccc(Cl)cc2)c1=O returned miR122 inh 70.
`CCCCC(=O)NC(c1ccccc1OC)c1ccc2cccnc2c1O` (configuration not stated) gave miR122 inh 46.
COc1cccc(C#Cc2ccc3c(c2)O[C@H](CN(C)C(=O)c2ccccn2)[C@H](C)CN([C@H](C)CO)S3(=O)=O)c1 was read as miR122 inh inactive.
`C[C@@H]1CN([C@@H](C)CO)C(=O)c2cc(Br)cnc2O[C@@H]1CN(C)C(=O)c1cccnc1` gave miR122 inh inactive.
COCC#Cc1cnc2c(c1)C(=O)N([C@H](C)CO)C[C@@H](C)[C@H](CN(C)C(=O)Nc1ccccc1OC)O2 was read as miR122 inh inactive.
CCC(=O)Nc1ccc2c(c1)C(=O)N(C)C[C@H](OC)[C@H](C)CN(C(C)=O)[C@@H](C)CO2 was read as miR122 inh inactive.
For COc1ccc(-c2cnc3c(c2)C(=O)N([C@@H](C)CO)C[C@@H](C)[C@H](CN(C)Cc2ccccn2)O3)cc1 the results were miR122 inh inactive.
`Cc1ccc(S(=O)(=O)N(C)C[C@@H]2Oc3cc(C#CC4CCCC4)ccc3S(=O)(=O)N([C@H](C)CO)C[C@@H]2C)cc1` gave miR122 inh inactive.
`C[C@H](CO)N1C[C@H](C)[C@H](CN(C)Cc2ccc(-c3ccccc3)cc2)Oc2cc(C#C[C@@H](C)O)ccc2S1(=O)=O` gave miR122 inh 41.
Screening CCCNC(=O)N(C)C[C@@H]1Oc2ncc(C#CCC3CCCC3)cc2C(=O)N([C@H](C)CO)C[C@H]1C returned miR122 inh inactive.
`COCC(=O)N1[C@H](CO)[C@H]2c3ccccc3N(C(=O)c3ccccc3F)C[C@H]21` gave miR122 inh 44.
COc1ccccc1S(=O)(=O)Nc1cccc(S(=O)(=O)N2CCCC2)c1 was read as miR122 inh inactive.
`COC(=O)C[C@H]1CC[C@H]2[C@H](COc3ccc(NC(=O)NC(C)C)cc3C(=O)N2C)O1` gave miR122 inh 50.
For CCCNC(=O)N(C)C[C@H]1Oc2ncc(C#CCC3CCCC3)cc2C(=O)N([C@@H](C)CO)C[C@H]1C the results were miR122 inh inactive.
`COc1ccc(NC(=O)CCN2C(=O)c3ccccc3C2=O)cc1` gave miR122 inh inactive.
CN1C(=O)c2cc(NC(=O)Cc3ccccc3)ccc2OC[C@@H]2O[C@@H](CC(=O)NCc3ccc(Cl)cc3)CC[C@@H]21 was read as miR122 inh inactive.
For CN(C[C@H]1N[C@@H](CO)[C@H]1c1ccc(-c2ccccc2)cc1)C(=O)C1CCC1 the results were miR122 inh 42.
Screening CCCC(O)C#Cc1cnc2c(c1)C(=O)N([C@H](C)CO)C[C@H](C)[C@H](CN(C)S(=O)(=O)c1ccccc1)O2 (some centres not stated) returned miR122 inh inactive.
Cc1ccc(S(=O)(=O)N(C)C[C@@H]2Oc3ccc(NC(=O)Nc4ccc(C(F)(F)F)cc4)cc3CC(=O)N([C@H](C)CO)C[C@@H]2C)cc1 was read as miR122 inh inactive.
Screening CCCNC(=O)Nc1ccc2c(c1)OC[C@H](C)N(C)C[C@@H](C)[C@@H](OC)CN(C)C2=O returned miR122 inh inactive.
`C[C@@H]1CN([C@@H](C)CO)C(=O)c2cc(-c3cncnc3)cnc2O[C@H]1CN(C)Cc1ccc(F)cc1` gave miR122 inh inactive.
For COc1ccccc1CNC(=O)C[C@H]1CC[C@H]2[C@@H](COc3ccc(NS(=O)(=O)c4ccc(C)cc4)cc3C(=O)N2C)O1 the results were miR122 inh inactive.
Screening N#C/C(=C\c1ccc(N2CCOCC2)o1)C(=O)NCC1CCCO1 (configuration not stated) returned miR122 inh 36.
For C[C@H](CO)N1C[C@H](C)[C@@H](CN(C)Cc2cncnc2)Oc2cc(-c3cncnc3)ccc2S1(=O)=O the results were miR122 inh inactive.
C[C@@H]1CN([C@H](C)CO)C(=O)c2cc(C#Cc3cccc(F)c3)cnc2O[C@@H]1CN(C)CC1CCCC1 was read as miR122 inh inactive.
